Results from PubChem BioAssay (NCI).
This is part of a sample that, as a whole, favours compounds with a hit. Of some 83,000 tested, about 20% had one in any assay.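 Single-concentration screen, 48 h exposure, 96-well plates. Endpoint: percent growth. Below 10 = active.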 Activity calls are given as the source filed them.

Assays:
Assay in all cases: NCI-60 one-dose screen, 48 h (100 = growth as untreated, 0 = no growth, -100 = all killed)
Settings in all cases: 10 µM unless noted
RPMI-8226 leukemia = test system: RPMI-8226 leukemia
OVCAR-8 ovarian = test system: OVCAR-8 ovarian
OVCAR-5 ovarian = test system: OVCAR-5 ovarian
OVCAR-4 ovarian = test system: OVCAR-4 ovarian
SK-OV-3 ovarian = test system: SK-OV-3 ovarian
OVCAR-3 ovarian = test system: OVCAR-3 ovarian
HS 578T breast = test system: HS 578T breast
NCI/ADR-RES ovarian = test system: NCI/ADR-RES ovarian
T-47D breast = test system: T-47D breast
BT-549 breast = test system: BT-549 breast
MDA-MB-435 melanoma = test system: MDA-MB-435 melanoma
SW-620 colon = test system: SW-620 colon
MCF7 breast = test system: MCF7 breast
HCC-2998 colon = test system: HCC-2998 colon
KM12 colon = test system: KM12 colon
IGROV1 ovarian = test system: IGROV1 ovarian
HCT-116 colon = test system: HCT-116 colon

Measured: growth

O=C(Nc1cccc2c(O)c(N=Nc3ccc(S(=O)(=O)Nc4nccs4)cc3)cc(N=Nc3ccc(S(=O)(=O)Nc4nccs4)cc3)c12)C(Cl)Cl
inactive: OVCAR-8 ovarian 59.1% | OVCAR-5 ovarian 112% | OVCAR-4 ovarian 90.3% | SK-OV-3 ovarian 107% | OVCAR-3 ovarian 35.9% | HS 578T breast 56.4% | NCI/ADR-RES ovarian 101% | T-47D breast 88.3% | BT-549 breast 87.3% | MDA-MB-435 melanoma 106% | SW-620 colon 42% | MCF7 breast 57.8% | HCC-2998 colon 107% | KM12 colon 59%
active: RPMI-8226 leukemia -10.9%

COc1ccc(NC(=O)CSc2nc(C)c(C(C)=O)n2-c2ccc([N+](=O)[O-])cc2)cc1
inactive: RPMI-8226 leukemia 102% | OVCAR-8 ovarian 96.4% | OVCAR-5 ovarian 89.8% | OVCAR-4 ovarian 102% | IGROV1 ovarian 95.8% | OVCAR-3 ovarian 119% | HS 578T breast 94.9% | NCI/ADR-RES ovarian 86% | T-47D breast 87.8% | BT-549 breast 91.5% | MDA-MB-435 melanoma 93.2% | SW-620 colon 96.6% | MCF7 breast 93.9% | HCT-116 colon 86.5% | HCC-2998 colon 105% | KM12 colon 107%

COC(=O)c1ccc(CSc2nnc(-c3c(C)nc4ccc(C)cn34)o2)cc1
inactive: RPMI-8226 leukemia 88.4% | OVCAR-8 ovarian 103% | OVCAR-5 ovarian 106% | OVCAR-4 ovarian 94% | IGROV1 ovarian 109% | OVCAR-3 ovarian 119% | HS 578T breast 105% | NCI/ADR-RES ovarian 89.7% | T-47D breast 89.4% | BT-549 breast 100% | MDA-MB-435 melanoma 102% | SW-620 colon 108% | MCF7 breast 85.9% | HCT-116 colon 99.3% | HCC-2998 colon 87% | KM12 colon 110%

NS(=O)(=O)c1cnccc1Oc1cccc2cccnc12
inactive: RPMI-8226 leukemia 88.4% | OVCAR-8 ovarian 54.1% | OVCAR-5 ovarian 82.9% | OVCAR-4 ovarian 118% | SK-OV-3 ovarian 77.8% | OVCAR-3 ovarian 113% | HS 578T breast 88.7% | NCI/ADR-RES ovarian 107% | T-47D breast 109% | BT-549 breast 93.3% | MDA-MB-435 melanoma 108% | SW-620 colon 106% | MCF7 breast 93.4% | HCT-116 colon 97% | HCC-2998 colon 95.9% | KM12 colon 107%

O=C1c2cccc(NCCN=Cc3cc([N+](=O)[O-])ccc3O)c2C(=O)c2c(NCCN=Cc3cc([N+](=O)[O-])ccc3O)cccc21
active: RPMI-8226 leukemia 7.36%
inactive: OVCAR-8 ovarian 78.5% | OVCAR-5 ovarian 86.3% | OVCAR-4 ovarian 69.3% | IGROV1 ovarian 73.5% | OVCAR-3 ovarian 85.1% | HS 578T breast 53.9% | NCI/ADR-RES ovarian 99.9% | T-47D breast 75.8% | BT-549 breast 107% | MDA-MB-435 melanoma 99.3% | SW-620 colon 29.8% | MCF7 breast 20.8% | HCT-116 colon 33.3% | KM12 colon 46.8%

O=C(NC(Cc1nnc2n(Cc3ccccc3)c(=O)c3c4c(sc3n12)CCCC4)c1ccc(Cl)cc1)c1ccccc1 (stereo not drawn)
inactive: RPMI-8226 leukemia 67.9% | OVCAR-8 ovarian 91.3% | OVCAR-5 ovarian 104% | OVCAR-4 ovarian 81% | SK-OV-3 ovarian 109% | OVCAR-3 ovarian 90.4% | HS 578T breast 91.3% | NCI/ADR-RES ovarian 93.9% | T-47D breast 85.3% | BT-549 breast 107% | MDA-MB-435 melanoma 56.8% | SW-620 colon 73.1% | MCF7 breast 84.9% | HCT-116 colon 87.1% | HCC-2998 colon 68.5% | KM12 colon 98.7%

COc1ccc(NC(=O)CSc2nc(C)c(C(C)=O)n2-c2ccc(Cl)cc2)cc1
inactive: RPMI-8226 leukemia 97.3% | OVCAR-8 ovarian 88.7% | OVCAR-5 ovarian 98.6% | OVCAR-4 ovarian 85.3% | IGROV1 ovarian 95.1% | OVCAR-3 ovarian 100% | HS 578T breast 90.4% | NCI/ADR-RES ovarian 89.4% | T-47D breast 80.5% | BT-549 breast 80.4% | MDA-MB-435 melanoma 89% | SW-620 colon 96.1% | MCF7 breast 92.9% | HCT-116 colon 81.3% | HCC-2998 colon 90.3% | KM12 colon 95.5%

Cc1ccc(S(=O)(=O)Oc2cc(OS(=O)(=O)c3ccc(C)cc3)cc(OS(=O)(=O)c3ccc(C)cc3)c2)cc1
inactive: RPMI-8226 leukemia 88.6% | OVCAR-8 ovarian 107% | OVCAR-5 ovarian 105% | OVCAR-4 ovarian 93.2% | SK-OV-3 ovarian 101% | OVCAR-3 ovarian 96.3% | HS 578T breast 95.8% | NCI/ADR-RES ovarian 95.6% | T-47D breast 97.8% | BT-549 breast 118% | MDA-MB-435 melanoma 96.2% | SW-620 colon 92.2% | HCT-116 colon 103% | HCC-2998 colon 139% | KM12 colon 123%

Cc1ccc2nc(C)c(-c3nnc(SCc4ccc(C#N)cc4)o3)n2c1
inactive: RPMI-8226 leukemia 93.6% | OVCAR-8 ovarian 108% | OVCAR-5 ovarian 107% | OVCAR-4 ovarian 95.8% | IGROV1 ovarian 89.5% | OVCAR-3 ovarian 109% | HS 578T breast 93.2% | NCI/ADR-RES ovarian 90.6% | T-47D breast 89.3% | BT-549 breast 85.8% | MDA-MB-435 melanoma 101% | SW-620 colon 105% | HCT-116 colon 91.8% | HCC-2998 colon 108% | KM12 colon 106%

Cc1ccc(NCCN(C)C)c2c(=O)c3ccccc3sc12
inactive: OVCAR-8 ovarian 16.3% | OVCAR-5 ovarian 62% | OVCAR-4 ovarian 42.4% | OVCAR-3 ovarian 33.8% | HS 578T breast 46.4% | NCI/ADR-RES ovarian 38.6% | T-47D breast 22.3% | BT-549 breast 76.6% | MDA-MB-435 melanoma 13.2% | HCT-116 colon 10.2% | KM12 colon 23.3%
active: RPMI-8226 leukemia -23.4% | IGROV1 ovarian -30.9% | SW-620 colon 8.96% | MCF7 breast 0.259% | HCC-2998 colon -16.2%

COc1ccc2c(c1)C(=O)/C(=C/c1cccc(OCC(=O)Nc3nc(C)c(C)s3)c1)O2
active: RPMI-8226 leukemia -63.3% | OVCAR-8 ovarian 4.69% | OVCAR-5 ovarian -77.3% | OVCAR-4 ovarian -66.7% | OVCAR-3 ovarian -58.9% | HS 578T breast 5.38% | NCI/ADR-RES ovarian -59% | T-47D breast -6.43% | BT-549 breast -81.9% | SW-620 colon -76.9% | HCT-116 colon -96.5% | KM12 colon 9.4%
inactive: SK-OV-3 ovarian 46.1% | MDA-MB-435 melanoma 15.3% | MCF7 breast 40.5%

O=[N+]([O-])c1ccc(N2c3ccncc3Sc3ccncc32)cc1
inactive: RPMI-8226 leukemia 93.5% | OVCAR-8 ovarian 87% | OVCAR-5 ovarian 118% | OVCAR-4 ovarian 109% | SK-OV-3 ovarian 116% | OVCAR-3 ovarian 94.2% | HS 578T breast 104% | NCI/ADR-RES ovarian 106% | T-47D breast 97.4% | BT-549 breast 114% | MDA-MB-435 melanoma 112% | SW-620 colon 103% | MCF7 breast 101% | HCT-116 colon 91.6% | HCC-2998 colon 110% | KM12 colon 93.5%

Cc1ccc(/C=C2\C(=O)N(C)c3ccc(S(=O)(=O)Nc4ccc(C(C)(C)C)cc4)cc32)s1
inactive: OVCAR-8 ovarian 29.5% | OVCAR-5 ovarian 69.4% | SK-OV-3 ovarian 76.4% | IGROV1 ovarian 63.9% | OVCAR-3 ovarian 11.4% | NCI/ADR-RES ovarian 62.1% | T-47D breast 55% | BT-549 breast 87.4% | MDA-MB-435 melanoma 69.1% | SW-620 colon 50.4% | MCF7 breast 54.6% | HCT-116 colon 37.2% | HCC-2998 colon 85% | KM12 colon 59.9%
active: OVCAR-4 ovarian -1.02% | HS 578T breast -5.78%

COC(=O)c1ccc(C2Nc3ccc(S(=O)(=O)Nc4ccc(C)c(C)c4)cc3C3OCCC23)cc1 (stereo not drawn)
inactive: OVCAR-8 ovarian 92% | OVCAR-5 ovarian 95.7% | OVCAR-4 ovarian 82.8% | SK-OV-3 ovarian 92% | IGROV1 ovarian 84.4% | HS 578T breast 100% | NCI/ADR-RES ovarian 88.5% | T-47D breast 51.1% | BT-549 breast 84.7% | MDA-MB-435 melanoma 94.7% | SW-620 colon 78.5% | MCF7 breast 43.1% | HCT-116 colon 62.1% | HCC-2998 colon 111% | KM12 colon 78.1%

COc1cc(C(=O)/C=C/c2c(-c3ccc(F)cc3)nc3sc(C)cn23)cc(OC)c1OC
active: NCI/ADR-RES ovarian 2.75% | T-47D breast 9.38% | MDA-MB-435 melanoma 3.64%
inactive: OVCAR-8 ovarian 22.5% | OVCAR-5 ovarian 143% | OVCAR-4 ovarian 24.4% | SK-OV-3 ovarian 64.4% | IGROV1 ovarian 84.9% | OVCAR-3 ovarian 16.5% | HS 578T breast 25.4% | SW-620 colon 30.6% | MCF7 breast 29.5% | HCT-116 colon 20.1% | HCC-2998 colon 68.2% | KM12 colon 10.4%

CC(C)Sc1nc(NNC(N)=S)c(C#N)c(-c2ccc(F)cc2)n1
inactive: OVCAR-8 ovarian 97.4% | OVCAR-5 ovarian 88.3% | OVCAR-4 ovarian 102% | SK-OV-3 ovarian 83.9% | IGROV1 ovarian 97.1% | HS 578T breast 101% | NCI/ADR-RES ovarian 99% | T-47D breast 83.2% | BT-549 breast 104% | MDA-MB-435 melanoma 108% | SW-620 colon 106% | MCF7 breast 99.1% | HCT-116 colon 94.6% | HCC-2998 colon 101% | KM12 colon 99%

Cn1cc(-c2csc(-c3ccccc3)n2)c2cccnc21
inactive: HS 578T breast 20.8% [100 µM]
active: OVCAR-8 ovarian 2.29% [100 µM] | OVCAR-5 ovarian -44.2% [100 µM] | OVCAR-4 ovarian -19.4% [100 µM] | SK-OV-3 ovarian -30.1% [100 µM] | IGROV1 ovarian -20.7% [100 µM] | OVCAR-3 ovarian -31.8% [100 µM] | NCI/ADR-RES ovarian -27.8% [100 µM] | T-47D breast -45.4% [100 µM] | MDA-MB-435 melanoma -45.2% [100 µM] | SW-620 colon -34.1% [100 µM] | MCF7 breast -44.7% [100 µM] | HCT-116 colon -76.9% [100 µM] | HCC-2998 colon -79.3% [100 µM] | KM12 colon -68.6% [100 µM]
